# Data reported in PubChem BioAssay AID1159580 (chemical genetic matrix, 2015).
# Hit rate of the full screen: of about 5,500 compounds, about 2,000 (36%) were called active. Inconclusive results (about 18%) are left out. The list shows a part of the results. A number with no mark means an inactive call. Cut-off read from the data, not from the text of the source: active = normalized growth mostly below about 0.91 (no sharp cut-off); inconclusive = no clear call, values can overlap the other calls; inactive = mostly above about 0.92.
# Test: chemical genetic growth profiling, strain panel (AID 1159580);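 note: tested at 20 µM; growth read once vehicle control cultures reached saturation at 30 °C; 1 = growth at the plate median or of vehicle wells; lower values mean less growth of the strain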
# Conditions: growth OD
smiles,measurement,setting,value
CN(Cc1cnc2nc(N)nc(N)c2n1)c1ccc(C(=O)NC(CCC(=O)O)C(=O)O)cc1 (stereo unspecified),normalized growth,"S. cerevisiae deletion strains, locus YJR066W, strain TOR1, active compounds read low",0.0866 (active)
same,normalized growth,"S. cerevisiae deletion strains, locus YKL009W, strain mrt4, active compounds read low",0.527 (active)
same,normalized growth,"S. cerevisiae deletion strains, locus YKL068W, active compounds read low",0.513 (active)
same,normalized growth,"S. cerevisiae deletion strains, locus YKL085W, strain MDH1 (second series), active compounds read low",0.311 (active)
same,normalized growth,"S. cerevisiae deletion strains, locus YKL085W, strain MDH1, active compounds read low",0.311 (active)
same,normalized growth,"S. cerevisiae deletion strains, locus YKL160W, strain elf1, active compounds read low",0.94
same,normalized growth,"S. cerevisiae deletion strains, locus YKR001C, strain vps1, active compounds read low",0.953
same,normalized growth,"S. cerevisiae deletion strains, locus YKR026C, strain gcn3, active compounds read low",0.934
same,normalized growth,"S. cerevisiae deletion strains, locus YKR091W, strain srl3, active compounds read low",0.94
same,normalized growth,"S. cerevisiae deletion strains, locus YLL001W, strain dnm1, active compounds read low",0.873 (active)
same,normalized growth,"S. cerevisiae deletion strains, locus YLL026W, active compounds read low",0.935
same,normalized growth,"S. cerevisiae deletion strains, locus YLL041C, strain sdh2, active compounds read low",0.955
same,normalized growth,"S. cerevisiae deletion strains, locus YLR027C, strain aat2, active compounds read low",0.94
same,normalized growth,"S. cerevisiae deletion strains, locus YLR039C, strain RIC1, active compounds read low",0.909
same,normalized growth,"S. cerevisiae deletion strains, locus YLR058C, strain SHM2, active compounds read low",0.99
same,normalized growth,"S. cerevisiae deletion strains, locus YLR102C, strain apc9, active compounds read low",0.993
same,normalized growth,"S. cerevisiae deletion strains, locus YLR113W, strain HOG1, active compounds read low",0.247 (active)
same,normalized growth,"S. cerevisiae deletion strains, locus YLR221C, strain rsa3, active compounds read low",0.816 (active)
same,normalized growth,"S. cerevisiae deletion strains, locus YLR258W, strain gsy2, active compounds read low",0.923
same,normalized growth,"S. cerevisiae deletion strains, locus YLR262C, strain YPT6 (second series), active compounds read low",0.952
same,normalized growth,"S. cerevisiae deletion strains, locus YLR262C, strain YPT6, active compounds read low",0.958
same,normalized growth,"S. cerevisiae deletion strains, locus YLR268W, strain sec22, active compounds read low",0.984
same,normalized growth,"S. cerevisiae deletion strains, locus YLR320W, strain mms22, active compounds read low",0.789 (active)
same,normalized growth,"S. cerevisiae deletion strains, locus YLR330W, strain CHS5, active compounds read low",0.973
same,normalized growth,"S. cerevisiae deletion strains, locus YLR342W, strain FKS1 (second series), active compounds read low",1.01
same,normalized growth,"S. cerevisiae deletion strains, locus YLR342W, strain FKS1, active compounds read low",0.928
same,normalized growth,"S. cerevisiae deletion strains, locus YLR357W, strain rsc2, active compounds read low",0.943
same,normalized growth,"S. cerevisiae deletion strains, locus YLR370C, strain arc18, active compounds read low",0.877 (active)
same,normalized growth,"S. cerevisiae deletion strains, locus YLR371W, strain rom2, active compounds read low",1.01
same,normalized growth,"S. cerevisiae deletion strains, locus YLR384C, strain iki3, active compounds read low",0.88 (active)
same,normalized growth,"S. cerevisiae deletion strains, locus YLR418C, strain cdc73, active compounds read low",0.96
same,normalized growth,"S. cerevisiae deletion strains, locus YML016C, strain PPZ1, active compounds read low",1.01
same,normalized growth,"S. cerevisiae deletion strains, locus YML032C, strain rad52, active compounds read low",0.986
same,normalized growth,"S. cerevisiae deletion strains, locus YML120C, strain ndi1, active compounds read low",0.813 (active)
same,normalized growth,"S. cerevisiae deletion strains, locus YML124C, strain tub3, active compounds read low",0.974
same,normalized growth,"S. cerevisiae deletion strains, locus YMR058W, strain fet3, active compounds read low",0.893 (active)
same,normalized growth,"S. cerevisiae deletion strains, locus YMR078C, strain ctf18, active compounds read low",0.986
same,normalized growth,"S. cerevisiae deletion strains, locus YMR125W, strain sto1, active compounds read low",0.95
same,normalized growth,"S. cerevisiae deletion strains, locus YMR129W, active compounds read low",0.948
same,normalized growth,"S. cerevisiae deletion strains, locus YMR205C, strain PFK2, active compounds read low",0.948
same,normalized growth,"S. cerevisiae deletion strains, locus YMR223W, strain ubp8, active compounds read low",0.953
same,normalized growth,"S. cerevisiae deletion strains, locus YMR231W, strain pep5, active compounds read low",0.923 (active)
same,normalized growth,"S. cerevisiae deletion strains, locus YMR263W, strain SAP30, active compounds read low",0.987
same,normalized growth,"S. cerevisiae deletion strains, locus YMR307W, strain GAS1, active compounds read low",1.02
same,normalized growth,"S. cerevisiae deletion strains, locus YNL067W, strain RPL9B, active compounds read low",0.963
same,normalized growth,"S. cerevisiae deletion strains, locus YNL071W, strain lat1, active compounds read low",0.961
same,normalized growth,"S. cerevisiae deletion strains, locus YNL153C, strain GIM3, active compounds read low",0.974
same,normalized growth,"S. cerevisiae deletion strains, locus YNL175C, strain NOP13, active compounds read low",0.975
same,normalized growth,"S. cerevisiae deletion strains, locus YNL183C, strain NPR1, active compounds read low",0.112 (active)
same,normalized growth,"S. cerevisiae deletion strains, locus YNL197C, strain WHI3, active compounds read low",0.976
same,normalized growth,"S. cerevisiae deletion strains, locus YNL209W, strain ssb2, active compounds read low",0.913 (active)
same,normalized growth,"S. cerevisiae deletion strains, locus YNL224C, strain SQS1, active compounds read low",0.977
same,normalized growth,"S. cerevisiae deletion strains, locus YNL233W, strain BNI4, active compounds read low",0.98
same,normalized growth,"S. cerevisiae deletion strains, locus YNL248C, strain rpa49, active compounds read low",0.925
same,normalized growth,"S. cerevisiae deletion strains, locus YNL250W, strain rad50, active compounds read low",0.195 (active)
same,normalized growth,"S. cerevisiae deletion strains, locus YNL271C, strain bni1, active compounds read low",0.291 (active)
same,normalized growth,"S. cerevisiae deletion strains, locus YNL298W, strain CLA4, active compounds read low",0.385 (active)
same,normalized growth,"S. cerevisiae deletion strains, locus YNL307C, strain MCK1, active compounds read low",1.01
same,normalized growth,"S. cerevisiae deletion strains, locus YNL322C, strain KRE1 (second series), active compounds read low",0.512 (active)
same,normalized growth,"S. cerevisiae deletion strains, locus YNL322C, strain KRE1, active compounds read low",0.971
same,normalized growth,"S. cerevisiae deletion strains, locus YNR049C, strain mso1, active compounds read low",0.921
same,normalized growth,"S. cerevisiae deletion strains, locus YNR052C, strain pop2, active compounds read low",0.951
same,normalized growth,"S. cerevisiae deletion strains, locus YOL012C, strain htz1",1.38
same,normalized growth,"S. cerevisiae deletion strains, locus YOL147C, strain pex11, active compounds read low",0.982
same,normalized growth,"S. cerevisiae deletion strains, locus YOR001W, strain rrp6, active compounds read low",0.929
same,normalized growth,"S. cerevisiae deletion strains, locus YOR061W, strain CKA2, active compounds read low",0.99
same,normalized growth,"S. cerevisiae deletion strains, locus YOR069W, strain VPS5, active compounds read low",0.987
same,normalized growth,"S. cerevisiae deletion strains, locus YOR070C, strain gyp1, active compounds read low",0.934
same,normalized growth,"S. cerevisiae deletion strains, locus YOR080W, strain dia2, active compounds read low",0.902 (active)
same,normalized growth,"S. cerevisiae deletion strains, locus YOR083W, strain WHI5 (second series), active compounds read low",0.984
same,normalized growth,"S. cerevisiae deletion strains, locus YOR083W, strain WHI5, active compounds read low",0.908
same,normalized growth,"S. cerevisiae deletion strains, locus YOR106W, strain vam3, active compounds read low",0.801 (active)
same,normalized growth,"S. cerevisiae deletion strains, locus YOR136W, strain idh2, active compounds read low",0.995
same,normalized growth,"S. cerevisiae deletion strains, locus YOR144C, strain elg1, active compounds read low",0.975
same,normalized growth,"S. cerevisiae deletion strains, locus YOR184W, strain ser1, active compounds read low",0.968
same,normalized growth,"S. cerevisiae deletion strains, locus YOR231W, strain MKK1, active compounds read low",0.193 (active)
same,normalized growth,"S. cerevisiae deletion strains, locus YOR265W, strain rbl2, active compounds read low",0.911 (active)
same,normalized growth,"S. cerevisiae deletion strains, locus YOR270C, strain vph1, active compounds read low",0.957
same,normalized growth,"S. cerevisiae deletion strains, locus YOR290C, strain snf2, active compounds read low",0.845 (active)
same,normalized growth,"S. cerevisiae deletion strains, locus YOR316C, strain cot1, active compounds read low",0.984
same,normalized growth,"S. cerevisiae deletion strains, locus YPL051W, strain arl3, active compounds read low",0.984
same,normalized growth,"S. cerevisiae deletion strains, locus YPL078C, strain atp4, active compounds read low",0.947
same,normalized growth,"S. cerevisiae deletion strains, locus YPL106C, strain sse1, active compounds read low",0.947
same,normalized growth,"S. cerevisiae deletion strains, locus YPL240C, strain hsp82, active compounds read low",0.957
same,normalized growth,"S. cerevisiae deletion strains, locus YPL256C, strain CLN2, active compounds read low",0.227 (active)
same,normalized growth,"S. cerevisiae deletion strains, locus YPR119W, strain clb2, active compounds read low",0.989
same,normalized growth,"S. cerevisiae deletion strains, locus YPR141C, strain kar3, active compounds read low",0.345 (active)
same,normalized growth,"S. cerevisiae deletion strains, locus YPR163C, strain tif3, active compounds read low",0.985
same,normalized growth,"S. cerevisiae deletion strains, locus YPR167C, strain met16, active compounds read low",0.975
same,normalized growth,"S. cerevisiae deletion strains, strain wtn01, active compounds read low",0.97
same,normalized growth,"S. cerevisiae strains, strain wild type, active compounds read low",0.973
